According to PubChem BioAssay AID1347076 (National Center for Advancing Translational Sciences (NCATS), 2019):
In all, about 400,000 compounds went through this assay and about 13,000 (3.2%) were called active. A call without a number means that no potency is given here. Another 18% or so got no clear call; they are omitted. Calls follow the shape of the dose curve; as a rule, active = well fitted cell-killing curve with a large enough effect; inconclusive = small, poorly fitted or top-dose-only effect, or effect the other way; inactive = flat fitted curve, though single readings scatter. This excerpt belongs to a sample that is enriched for actives.

Experiment: qHTS assay for MDR1-selective chemotherapeutics: Primary screen using the drug-selected MDR subline cells KB-V1; also: nearly all actives have a fitted effect of over 60% in size
Settings: KB-V1 MDR cells viability, CellTiter-Glo, 72 h; series mostly up to 46.1 µM
Outline: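 Readout: CellTiter-Glo luminescence, 10 min after addition. Cells: KB-V1 MDR subline, 72 h at 37 degrees C with compound. Analysis: corrected, normalized data fitted to concentration-effect curves.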
Potency is read from the fitted curve at half-maximal effect.

SMILES	Potency
O=S(=O)(c1ccc(SCc2ccccc2)nc1)N1CCCCCC1	inactive
COC(=O)C[C@@H]1C=C[C@@H](NC(=O)c2cccnc2)[C@@H](CO)O1	inactive
CCOC(=O)N1CCN(C(=O)COc2ccc(Cl)cc2C)CC1	inactive
COc1ccc(CC(=O)Nc2c3c(nn2-c2cccc(Cl)c2)CS(=O)C3)cc1 (configuration not stated)	inactive
Cc1ccc(NC(=O)C2CCCN2C(=O)OCc2ccccc2)cc1C (configuration not stated)	inactive
N#CC1=C(SCc2ccc(C#N)cc2)N=C(N)C(c2nc(-c3ccccc3)cs2)C12CCCCC2 (configuration not stated)	inactive
O=C(CSc1ncn[nH]1)Nc1nc2c(F)c(F)c(F)cc2s1	inactive
CN(C)CCNC(=O)c1cccc(-c2cnc3c(NC=O)cc(-c4cccc(C(F)(F)F)c4)cn23)c1	14.6 µM (active)
Cc1cc(N2CCN(S(=O)(=O)c3ccc(C)c(C)c3)CC2)c2ccccc2n1	3.26 µM (active)
COc1ccccc1CNC(=O)C1CCN(c2nc3ccccc3o2)CC1	inactive
O=C(c1ccccc1)N1CCN(c2cc(-c3ccccc3)nc3cc(-c4cccc(Cl)c4)nn23)CC1	inactive
CC1CCCC(C)N1C(=O)COC(=O)c1ccccc1C(=O)c1ccccc1 (configuration not stated)	inactive
N#CC1(Nc2ccc3c4c(cccc24)CC3)CCCCC1	inactive
FC(F)(F)Oc1ccccc1C(c1nnnn1C1CCCCC1)N1CCN(C/C=C/c2ccccc2)CC1 (configuration not stated)	inactive
CNc1cncc(-c2cccc(C(=O)N3CCOCC3)c2)n1	inactive
COc1ccc(C(=O)NC2CC(C)(C)Cc3c2cnn3-c2ccccc2C)o1 (configuration not stated)	18.4 µM (active)
CCN(CC)CCN(C)C(c1ccnc2ccccc12)c1nnnn1-c1ccc2c(c1)OCCO2 (configuration not stated)	inactive
Cc1cc2nc(-c3ccc(NC(=O)c4cc5ccccc5o4)cc3)oc2cc1C	inactive
C[C@H](O)[C@@H]1C(=O)N2CCc3c([nH]c4ccccc34)[C@@H]2C[C@@H]1N(C)C(=O)Nc1ccc(F)cc1	inactive
Cc1ccc2nc(/C(C#N)=C/c3ccc(-c4ccc(C(=O)OC(C)C)cc4)o3)[nH]c2c1	inactive
O=C(NC1CCCCC1)c1cc(C2CC2)on1	inactive

SMILES	Potency
CCNC(=O)C1CCCN(C(=O)c2ccc(OC)cc2OC)CC1 (configuration not stated)	inactive
O=c1[nH]c(=O)n(Cc2ccco2)c2c1C(C(F)(F)F)(C(F)(F)F)N=C(c1ccco1)N2	inactive
Cc1ccccc1N1CCN(CC(=O)NCc2ccc(Cl)cc2)CC1	inactive
Oc1ccccc1N1CCN(c2ncnc3sc(-c4ccccc4)cc23)CC1	inactive
O=C1CCc2cc(S(=O)(=O)Nc3cccc(Oc4ccccc4)c3)ccc2N1	inactive
CN1c2ccc(C=O)c3c(C=O)ccc(c23)N(C)C1(C)C	18.4 µM (active)
COc1cccc(CC(=O)N2CCCC(CCC(=O)N3CCN(c4ccccn4)CC3)C2)c1 (configuration not stated)	inactive
COc1ccccc1N1CCN(C(=O)c2cc(=O)c3cc(C)cc(C)c3o2)CC1	0.206 µM (active)
Clc1ccc(-c2nnc(SCc3nc4ccccc4s3)o2)cc1	inactive
C[C@H](CO)N1C[C@H](C)[C@@H](CN(C)Cc2ccc3c(c2)OCO3)OCc2cnnn2CCCC1=O	inactive
COC(=O)c1ccccc1S(=O)(=O)Nc1ccc(OC)cc1	inactive
O=C(O)CCCCCNc1ncnc2ccc(Br)cc12	inactive
CN(C)c1ccc(/C=C/C(=O)c2ccc(C(C)(C)C)cc2)cc1[N+](=O)[O-]	18.4 µM (active)
CCNC(=O)c1cc2c(c(-c3cccc(-c4cncnc4)c3)n1)[C@H](CCO)N(C(C)=O)C2	inactive
Cc1ccc(C(=O)N/C(=C/c2ccc(-c3cccc([N+](=O)[O-])c3)o2)C(=O)NCCCN(C)C)cc1	inactive
CCC(C(=O)NC(C)(C)C)n1c(-c2ccccc2)nc2ccccc21 (configuration not stated)	inactive
Cc1ccc([C@H]2N[C@]3(CCCN(Cc4ccccc4)C3=O)[C@H]3C(=O)N(Cc4ccccc4)C(=O)[C@@H]23)cc1	inactive
O=C(CCc1nc2sc3c(c2c(=O)[nH]1)CCCC3)NCC(=O)Nc1ccccc1Br	inactive
O=C(Nc1cccc(Cl)c1)c1cc([N+](=O)[O-])ccc1N1CCN(CCO)CC1	inactive
COc1ccc(C(=O)NNC(=S)NC(=O)c2ccccc2)cc1	inactive
O=C(CN1CCc2ccccc2C1)Nc1cccc(S(=O)(=O)N2CCOCC2)c1	18.4 µM (active)

SMILES	Potency
O=C(Nc1ccc(OC(F)(F)F)cc1)c1ccc2c(c1)no[n+]2[O-]	20.6 µM (active)
CCCCOc1ccc(CNC(=O)c2ccc3c(c2)N(C)C(=O)C2CCCCN32)cc1 (configuration not stated)	inactive
CCOC(=O)C1CCC(CN(Cc2ccc(OC)cc2)S(=O)(=O)c2ccc(F)c(C(=O)Nc3cc(C)ccc3C)c2)CC1 (configuration not stated)	inactive
COC(=O)c1ccccc1SC1CC(=O)N(c2cccc(C)c2)C1=O (configuration not stated)	inactive
CS(=O)(=O)N(Cc1nc2sc3c(c2c(=O)[nH]1)CCCC3)C1CCCCC1	16.4 µM (active)
COc1ccccc1CNC(=O)c1ccc(N(C)S(=O)(=O)c2ccc(C)cc2)cc1	inactive
CCn1cc(C(=O)N2CCN(C3CCCCC3)CC2)c2cc(OC)c(OC)cc2c1=O	inactive
O=C(CCCn1c(SCC(=O)c2ccc(F)cc2)nc2ccccc2c1=O)NCc1ccco1	5.8 µM (active)
O=C(NC1CCCC1)C1c2ccccc2OCC(=O)N1Cc1ccccc1 (configuration not stated)	inactive
CNC(=O)NC(=O)C(OC(=O)c1cccc(S(=O)(=O)N2CCCCC2)c1)c1ccccc1 (configuration not stated)	23.1 µM (active)
Cc1ccc2cccc(NC(=O)C(C)Oc3ccc(C)c(C)c3)c2n1 (configuration not stated)	inactive
CCN(CC)C(=O)C1CCCN(Cc2cccc(Cl)c2)C1 (configuration not stated)	inactive
COCCNc1nc(N)c([N+](=O)[O-])c(N2CCCCCC2)n1	inactive
CCc1nnc(NC(=O)CSc2nnc(Cc3ccccc3)n2-c2ccc(OC)cc2)s1	inactive
Cc1noc(C)c1S(=O)(=O)Nc1cc(C(F)(F)F)ccc1N1CCOCC1	inactive
Cc1ccnc(SCCn2c(N(C)Cc3ccccc3)nc3c2c(=O)n(C)c(=O)n3C)n1	inactive
COCCn1c(SCC(=O)c2cc(C)ccc2C)nc2cc(C(=O)NC3CCCC3)ccc2c1=O	inactive
Nc1nc(NCCCN2CCOCC2)nc(Nc2ccccc2)c1[N+](=O)[O-]	23.1 µM (active)
CCC(C)N1C(=O)S/C(=C/c2ccc(Sc3nc4ccccc4[nH]3)o2)C1=O (configuration not stated)	5.17 µM (active)
CC(=O)Nc1ccc(NC(=O)CSc2nnnn2-c2ccccc2F)cc1	inactive
